The molecules below were run against Homeodomain-interacting protein kinase 2 (Homo sapiens) (UniProt Q9H2X6). Settings: at 10 µM.
Sequence of Homeodomain-interacting protein kinase 2 (Homo sapiens) (Q9H2X6 whole entry, looked up): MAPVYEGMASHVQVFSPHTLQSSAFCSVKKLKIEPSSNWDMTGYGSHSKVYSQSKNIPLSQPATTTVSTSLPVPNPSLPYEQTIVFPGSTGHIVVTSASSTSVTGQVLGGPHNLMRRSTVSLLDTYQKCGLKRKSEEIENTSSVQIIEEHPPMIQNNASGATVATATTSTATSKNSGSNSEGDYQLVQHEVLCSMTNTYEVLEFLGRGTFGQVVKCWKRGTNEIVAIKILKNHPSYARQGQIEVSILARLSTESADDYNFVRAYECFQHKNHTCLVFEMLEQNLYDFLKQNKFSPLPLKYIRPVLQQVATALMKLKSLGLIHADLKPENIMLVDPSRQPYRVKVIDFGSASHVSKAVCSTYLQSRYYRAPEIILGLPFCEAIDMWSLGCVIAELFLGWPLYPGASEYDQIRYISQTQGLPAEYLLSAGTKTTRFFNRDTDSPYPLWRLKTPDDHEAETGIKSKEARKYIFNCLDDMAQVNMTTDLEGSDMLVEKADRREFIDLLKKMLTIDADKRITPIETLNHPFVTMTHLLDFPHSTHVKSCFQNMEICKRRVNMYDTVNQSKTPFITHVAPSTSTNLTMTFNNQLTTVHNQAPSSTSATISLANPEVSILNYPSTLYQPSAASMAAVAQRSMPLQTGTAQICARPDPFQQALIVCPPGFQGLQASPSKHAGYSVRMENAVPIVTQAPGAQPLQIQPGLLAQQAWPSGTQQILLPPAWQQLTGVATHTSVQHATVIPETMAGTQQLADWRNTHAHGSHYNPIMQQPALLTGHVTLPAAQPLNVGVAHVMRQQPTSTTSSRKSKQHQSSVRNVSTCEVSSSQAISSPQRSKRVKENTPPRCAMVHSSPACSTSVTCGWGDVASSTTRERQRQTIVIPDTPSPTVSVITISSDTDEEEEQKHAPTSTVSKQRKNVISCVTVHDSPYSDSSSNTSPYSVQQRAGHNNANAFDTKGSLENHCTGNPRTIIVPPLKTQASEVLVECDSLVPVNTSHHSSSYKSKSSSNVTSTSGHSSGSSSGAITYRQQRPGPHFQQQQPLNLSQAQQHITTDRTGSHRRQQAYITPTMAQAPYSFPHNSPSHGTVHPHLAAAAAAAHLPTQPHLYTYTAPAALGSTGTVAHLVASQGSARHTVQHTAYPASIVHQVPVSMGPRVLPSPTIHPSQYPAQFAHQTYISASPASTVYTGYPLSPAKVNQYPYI
For COc1ccc2c(c1)c(C1=C(c3c[nH]c4ccccc34)C(=O)NC1=O)cn2CCCN(C)C, the residual activity was 13%.
In the case of COc1cc2nccc(Oc3ccc(NC(=S)NC(=O)c4ccccc4C)cc3)c2cc1OC, the residual activity is reported as 91%.
Molecule CC(C)(C)n1nc(Cc2cccc3ccccc23)c2c(N)ncnc21 has a residual activity of 110%.
O=C(NC(NC(=S)Nc1ccc(F)c([N+](=O)[O-])c1)C(Cl)(Cl)Cl)C(c1ccccc1)c1ccccc1 (configuration not stated) gave a residual activity of 77%.
Nc1ncnc2c1cnn2-c1ccccc1 showed a residual activity of 95%.
With O=C1NC(=O)C(c2c[nH]c3ccccc23)=C1c1c[nH]c2ccccc12 the residual activity was 15%.
Molecule O=C1NC(=O)c2c1c1c3ccccc3[nH]c1n1cncc21 has a residual activity of 13%.
CCCCc1c(-c2ccc(OC)cc2)[nH]c2nccnc12 was tested, and the residual activity was 90%.
Molecule Nc1ncnc2c1c(-c1ccc(Oc3ccccc3)cc1)cn2C1CCCC1 has a residual activity of 75%.
Work on O=c1cc(N2CCOCC2)oc2c1ccc1ccccc12 yielded a residual activity of 22%.
With CCCC(=O)Oc1ccc2[nH]c(C(=O)c3cc4ccccc4[nH]3)cc2c1 the residual activity was 100%.
CCN(CC)CCNC(=O)c1c(C)[nH]c(/C=C2\C(=O)Nc3ccc(Cl)cc32)c1C was tested, and the residual activity was 1%.
O=C(c1cc2cc(O)ccc2[nH]1)c1cc2cc(O)ccc2[nH]1 was tested, and the residual activity was 28%.
With CN(C)S(=O)(=O)c1ccc2c(c1)/C(=C/c1cc3c([nH]1)CCCC3)C(=O)N2 the residual activity was 90%.
With Oc1cccc(-c2nc(N3CCOCC3)c3oc4ncccc4c3n2)c1 the residual activity was 89%.
Molecule O=C(CCCc1ccc(-c2ccccc2F)cc1)Nc1ccc(O)cc1 has a residual activity of 105%.
With NC(=O)Nc1sc(-c2ccc(F)cc2)cc1C(N)=O the residual activity was 67%.
With Cc1cc(C)c(/C=C2\C(=O)Nc3ccccc32)[nH]1 the residual activity was 39%.
O=C(c1ccccc1)c1ccc(N2CCOCC2)cc1O gave a residual activity of 94%.
With O=C(O)/C=C/c1cc(Br)c(Br)c(Br)c1Br the residual activity was 27%.
Molecule CCCCc1c(-c2ccc(O)cc2)[nH]c2nccnc12 has a residual activity of 62%.
O=c1cc(N2CCNCC2)oc2c(-c3ccccc3)cccc12 was tested, and the residual activity was 90%.
With O=C1Nc2ccc(Cl)cc2/C1=C/c1cc(Cl)c(O)c(Cl)c1 the residual activity was 22%.
Work on CC(C)[C@H](CO)Nc1nc(Nc2cc(N)cc(Cl)c2)c2ncn(C(C)C)c2n1 yielded a residual activity of 32%.
Molecule O=C1C(Cl)=C(N2C(=O)CCC2=O)C(=O)c2ccccc21 has a residual activity of 92%.
Cn1c2ccccc2c2c3c(c4c5ccccc5n(CCC#N)c4c21)CNC3=O was tested, and the residual activity was 11%.
For CC(C)c1nn(-c2c(Cl)cccc2Cl)c2nc(Cc3ccc(OCCO)cc3)[nH]c(=O)c12, the residual activity was 89%.
Nc1nc(Nc2ccc(S(N)(=O)=O)cc2)nn1C(=O)c1c(F)cccc1F gave a residual activity of 6%.

Each molecule was assayed against Homeodomain-interacting protein kinase 3 (Homo sapiens) (UniProt Q9H422). Settings: at 1 µM.
Sequence of Homeodomain-interacting protein kinase 3 (Homo sapiens) (Q9H422 whole entry, looked up): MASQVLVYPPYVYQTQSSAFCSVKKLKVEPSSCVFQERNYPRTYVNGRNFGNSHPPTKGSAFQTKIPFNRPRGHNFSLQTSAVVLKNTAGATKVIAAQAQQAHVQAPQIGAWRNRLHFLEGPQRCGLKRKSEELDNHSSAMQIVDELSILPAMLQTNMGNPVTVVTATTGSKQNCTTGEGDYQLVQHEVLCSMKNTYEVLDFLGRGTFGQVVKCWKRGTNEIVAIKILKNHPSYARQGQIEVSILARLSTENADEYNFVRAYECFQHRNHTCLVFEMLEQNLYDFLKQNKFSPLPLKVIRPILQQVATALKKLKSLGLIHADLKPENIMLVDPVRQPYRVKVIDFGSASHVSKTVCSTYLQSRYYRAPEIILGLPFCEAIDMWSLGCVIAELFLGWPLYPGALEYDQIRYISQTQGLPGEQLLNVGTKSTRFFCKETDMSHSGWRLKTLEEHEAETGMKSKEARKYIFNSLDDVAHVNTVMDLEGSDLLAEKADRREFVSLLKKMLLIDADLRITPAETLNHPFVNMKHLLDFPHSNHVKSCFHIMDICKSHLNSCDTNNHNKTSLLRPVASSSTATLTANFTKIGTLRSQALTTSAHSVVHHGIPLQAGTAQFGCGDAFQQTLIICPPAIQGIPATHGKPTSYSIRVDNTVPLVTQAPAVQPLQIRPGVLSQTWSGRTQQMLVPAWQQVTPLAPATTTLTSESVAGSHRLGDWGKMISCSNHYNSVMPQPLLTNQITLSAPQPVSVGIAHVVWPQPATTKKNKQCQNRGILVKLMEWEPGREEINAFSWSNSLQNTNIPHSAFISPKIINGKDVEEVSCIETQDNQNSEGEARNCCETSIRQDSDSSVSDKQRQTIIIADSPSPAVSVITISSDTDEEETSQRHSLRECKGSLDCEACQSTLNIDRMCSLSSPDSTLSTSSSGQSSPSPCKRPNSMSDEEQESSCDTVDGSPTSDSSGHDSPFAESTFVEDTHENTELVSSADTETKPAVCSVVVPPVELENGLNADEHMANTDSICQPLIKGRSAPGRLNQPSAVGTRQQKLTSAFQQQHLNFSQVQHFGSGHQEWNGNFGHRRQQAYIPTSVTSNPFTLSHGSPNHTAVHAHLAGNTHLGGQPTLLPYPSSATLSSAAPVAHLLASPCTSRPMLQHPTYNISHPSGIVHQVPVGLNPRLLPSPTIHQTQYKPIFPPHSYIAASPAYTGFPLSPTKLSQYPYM
COc1ccc2c(c1)c(C1=C(c3c[nH]c4ccccc34)C(=O)NC1=O)cn2CCCN(C)C gave a residual activity of 72%.
COc1cc2nccc(Oc3ccc(NC(=S)NC(=O)c4ccccc4C)cc3)c2cc1OC gave a residual activity of 88%.
In the case of CC(C)(C)n1nc(Cc2cccc3ccccc23)c2c(N)ncnc21, the residual activity is reported as 93%.
O=C(NC(NC(=S)Nc1ccc(F)c([N+](=O)[O-])c1)C(Cl)(Cl)Cl)C(c1ccccc1)c1ccccc1 (configuration not stated) gave a residual activity of 96%.
For Nc1ncnc2c1cnn2-c1ccccc1, the residual activity was 99%.
O=C1NC(=O)c2c1c1c3ccccc3[nH]c1n1cncc21 showed a residual activity of 61%.
CCCCc1c(-c2ccc(OC)cc2)[nH]c2nccnc12 gave a residual activity of 106%.
Nc1ncnc2c1c(-c1ccc(Oc3ccccc3)cc1)cn2C1CCCC1 showed a residual activity of 86%.
With O=c1cc(N2CCOCC2)oc2c1ccc1ccccc12 the residual activity was 71%.
With CCCC(=O)Oc1ccc2[nH]c(C(=O)c3cc4ccccc4[nH]3)cc2c1 the residual activity was 93%.
In the case of CCN(CC)CCNC(=O)c1c(C)[nH]c(/C=C2\C(=O)Nc3ccc(Cl)cc32)c1C, the residual activity is reported as 9%.
O=C(c1cc2cc(O)ccc2[nH]1)c1cc2cc(O)ccc2[nH]1 showed a residual activity of 76%.
With CN(C)S(=O)(=O)c1ccc2c(c1)/C(=C/c1cc3c([nH]1)CCCC3)C(=O)N2 the residual activity was 99%.
Oc1cccc(-c2nc(N3CCOCC3)c3oc4ncccc4c3n2)c1 was tested, and the residual activity was 93%.
O=C(CCCc1ccc(-c2ccccc2F)cc1)Nc1ccc(O)cc1 showed a residual activity of 103%.
NC(=O)Nc1sc(-c2ccc(F)cc2)cc1C(N)=O was tested, and the residual activity was 100%.
Work on O=C(c1ccccc1)c1ccc(N2CCOCC2)cc1O yielded a residual activity of 87%.
For O=C(O)/C=C/c1cc(Br)c(Br)c(Br)c1Br, the residual activity was 94%.
O=c1cc(N2CCNCC2)oc2c(-c3ccccc3)cccc12 was tested, and the residual activity was 90%.
With O=C1Nc2ccc(Cl)cc2/C1=C/c1cc(Cl)c(O)c(Cl)c1 the residual activity was 79%.
Work on O=C1C(Cl)=C(N2C(=O)CCC2=O)C(=O)c2ccccc21 yielded a residual activity of 93%.
With CC(C)c1nn(-c2c(Cl)cccc2Cl)c2nc(Cc3ccc(OCCO)cc3)[nH]c(=O)c12 the residual activity was 107%.

These molecules were tested against Homeodomain-interacting protein kinase 3 (Homo sapiens) (UniProt Q9H422). Settings: at 10 µM.
Work on COc1ccc2c(c1)c(C1=C(c3c[nH]c4ccccc34)C(=O)NC1=O)cn2CCCN(C)C yielded a residual activity of 22%.
COc1cc2nccc(Oc3ccc(NC(=S)NC(=O)c4ccccc4C)cc3)c2cc1OC was tested, and the residual activity was 101%.
For CC(C)(C)n1nc(Cc2cccc3ccccc23)c2c(N)ncnc21, the residual activity was 97%.
For O=C(NC(NC(=S)Nc1ccc(F)c([N+](=O)[O-])c1)C(Cl)(Cl)Cl)C(c1ccccc1)c1ccccc1 (configuration not stated), the residual activity was 103%.
With Nc1ncnc2c1cnn2-c1ccccc1 the residual activity was 94%.
Work on O=C1NC(=O)c2c1c1c3ccccc3[nH]c1n1cncc21 yielded a residual activity of 42%.
CCCCc1c(-c2ccc(OC)cc2)[nH]c2nccnc12 showed a residual activity of 110%.
Nc1ncnc2c1c(-c1ccc(Oc3ccccc3)cc1)cn2C1CCCC1 showed a residual activity of 97%.
O=c1cc(N2CCOCC2)oc2c1ccc1ccccc12 gave a residual activity of 21%.
CCCC(=O)Oc1ccc2[nH]c(C(=O)c3cc4ccccc4[nH]3)cc2c1 was tested, and the residual activity was 98%.
CCN(CC)CCNC(=O)c1c(C)[nH]c(/C=C2\C(=O)Nc3ccc(Cl)cc32)c1C was tested, and the residual activity was -5%.
Work on O=C(c1cc2cc(O)ccc2[nH]1)c1cc2cc(O)ccc2[nH]1 yielded a residual activity of 25%.
CN(C)S(=O)(=O)c1ccc2c(c1)/C(=C/c1cc3c([nH]1)CCCC3)C(=O)N2 showed a residual activity of 86%.
Oc1cccc(-c2nc(N3CCOCC3)c3oc4ncccc4c3n2)c1 was tested, and the residual activity was 59%.
O=C(CCCc1ccc(-c2ccccc2F)cc1)Nc1ccc(O)cc1 was tested, and the residual activity was 98%.
NC(=O)Nc1sc(-c2ccc(F)cc2)cc1C(N)=O was tested, and the residual activity was 90%.
With O=C(O)/C=C/c1cc(Br)c(Br)c(Br)c1Br the residual activity was 54%.
O=c1cc(N2CCNCC2)oc2c(-c3ccccc3)cccc12 was tested, and the residual activity was 99%.
O=C1Nc2ccc(Cl)cc2/C1=C/c1cc(Cl)c(O)c(Cl)c1 was tested, and the residual activity was 46%.
CC(C)[C@H](CO)Nc1nc(Nc2cc(N)cc(Cl)c2)c2ncn(C(C)C)c2n1 showed a residual activity of 73%.
For O=C1C(Cl)=C(N2C(=O)CCC2=O)C(=O)c2ccccc21, the residual activity was 86%.
Work on CC(C)c1nn(-c2c(Cl)cccc2Cl)c2nc(Cc3ccc(OCCO)cc3)[nH]c(=O)c12 yielded a residual activity of 103%.

— ChEMBL document CHEMBL2218924, “A broad activity screen in support of a chemogenomic map for kinase signalling research and drug discovery” (Biochem J, 2013)
